The list is not random: actives were taken first. Their share in the collection is about 19%.
ELG1 DNA repair: blocks ELG1-dependent DNA repair in HEK293T cells; AID 504467; 330,000 compounds, 2.3% hits; Potency, µM (highest dose often 46.1 µM), for the others: top-dose activity change, negative = inhibition, most hits filed as inhibitors; HEK293T ELG1-luciferase reporter, luminescence, 16 h; DNA damage induced by 5-fluorouridine; also: potency is read from the fitted curve at half-maximal effect; nearly all actives have a fitted effect of over 55% in size
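Quantitative HTS, concentration-response format. 2,000 cells/well co-treated with 5-fluorouridine and compound, 16 hr in 5% CO2 at 37 °C; ONE-Glo luminescence read after 30 min.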
HT1080 IDH1KD tx: HT-1080 IDH1 knockdown cell toxicity (counter line) | HT-1080 IDH1 knockdown viability, ATP luminescence, 48 h | Potency, µM (titrated, usually from 46.1 µM), for the others: at the highest dose activity, negative = toxicity, hits mostly cytotoxic | 360,000 compounds, 2% hits;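 also: potency is read from the fitted curve at half-maximal effect; 0% = DMSO wells and -100% = cell-free medium wells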
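HT-1080-IDH1KD cells (IDH1 knocked down), 750/well in RPMI with 5% FBS, treated with compound 48 h at 37 degrees C. Viability by CellTiter-Glo luminescence, normalised to DMSO and no-cell wells; concentration-response curves classed.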
IL-1B inflam inh: inflammasome signaling inhibition, IL-1 beta readout | THP-1 LPS/ATP IL-1B secretion, AlphaLISA, 16 h; stronger effect = lower value | activity change, % at 57.5 µM | 360,000 compounds, 4.7% hits | AID 743279; in the data active = activity change below about -50%; inconclusive = mostly about -30% to -49%
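THP-1 cells pretreated 1 hr with compounds (up to 57.5 uM final), then stimulated with LPS (250 ng/mL final) plus ATP (1.25 mM final); secreted IL-1B measured by AlphaLISA after 16 hr, decreased signal indicating inhibition.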
DT40 TDP1 no CPT: qHTS for Inhibitors of human tyrosyl-DNA phosphodiesterase 1 (TDP1): qHTS in cells in absence of CPT; DT40 Tdp1-/- hTDP1 cells, no CPT, ATP luminescence, 48 h; Potency, µM (titrated, usually from 46.2 µM), inactives show top-dose activity change, negative = growth inhibition, most hits filed as inhibitors; 420,000 compounds, 15% hits; AID 686978, 2013; also: potency is read from the fitted curve at half-maximal effect; nearly all actives have a fitted effect of over 55% in size
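Stably hTDP1-transfected Tdp1-null chicken DT40 cells were treated with library compounds minus camptothecin and grown for at least 48 hr at 37 °C, after which cellular ATP was quantified by luminescence.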
TDP1 cell CPT: DT40-hTDP1 cell growth loss with CPT; chicken DT40 Tdp1-/-;hTDP1 cells + 20 nM CPT, ATP luminescence, 48 h; Potency, µM (series often up to 46.2 µM), for the others: at the highest dose activity change, negative = growth inhibition, most hits filed as inhibitors; 420,000 compounds, 12% hits; also: potency is read from the fitted curve at half-maximal effect; nearly all actives have a fitted effect of over 55% in size
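Chicken DT40 Tdp1-/- cells complemented with human TDP1, 400 cells/well, exposed to compounds plus 20 nM camptothecin for at least 48 h at 37 C; viability read as ATP content by CellTiter-Glo luminescence.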
HT1080-NT tox: kills 2HG-producing HT-1080-NT fibrosarcoma cells | HT-1080-NT fibrosarcoma viability, CellTiter-Glo ATP luminescence, 48 h | 360,000 compounds, 1.6% hits | AID 686970 | Potency, µM (highest dose often 46.1 µM), for the others: at the top dose activity, negative = less viability, hits mostly cytotoxic;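 also: NT is the 2HG producing partner of a matched IDH1 knockdown line; potency is read from the fitted curve at half-maximal effect; 0% = DMSO-treated cells and -100% = media-only wells without cells; nearly all actives have a fitted effect of over 55% in size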
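Toxicity toward the 2HG-producing NT line was scored as %Activity, normalised to DMSO and no-cell wells, from CellTiter-Glo luminescence after 48 hours' treatment.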
Numbers without * were called inactive; ? = inconclusive; / = no result shown; [ ] = remark or other dose. Unless noted, calls follow the shape of the dose curve; as a rule, active = well fitted curve in the direction sought with a large enough effect; inconclusive = small, poorly fitted or top-dose-only effect, or another doubt; inactive = no such curve, though single readings can be large; an effect the other way counts as inactive or inconclusive. Unless noted, % is scaled to controls: 0 for no effect and ±100 for the full control effect.

SMILES | ELG1 DNA repair | HT1080 IDH1KD tx | IL-1B inflam inh | DT40 TDP1 no CPT | TDP1 cell CPT | HT1080-NT tox
COc1ccc(CN2C(=O)c3ccccc3C2c2nnnn2-c2ccc3c(c2)OCCO3)cc1OC (centres undefined) | / | 15% | 40 | 21µM* | 15µM* | 8%
CCc1cccc(C)c1NC(=O)COC(=O)CSCc1ccccc1 | 20% | -1% | 1 | 4% | -3% | 2%
CCN(CC)CCn1c(=N)n(CC(O)c2ccc(OC)c(OC)c2)c2ccccc21 (centres undefined) | 11% | -13% | -13 | 2% | -22% | -13%
CCCN1CCN(CC(O)COC(c2ccc(OC)cc2)c2ccc(OC)cc2)CC1 (centres undefined) | 0% | 26% | -4 | -15% | -16% | 12%
CCN(CC)CCCNC(=O)c1ccc(S(=O)(=O)Nc2ccc(C)c(C)c2)cc1 | 1% | -11% | -4 | 16µM* | ? | -20%
COc1ccc(CNC(=O)COc2ccc(C(=O)c3ccc(F)cc3)cc2)cc1 | -12% | 5.2µM* | -8 | 4.6µM* | 2.6µM* | ?
Nc1nc(Cl)cc(N2CCC(c3cc(-c4ccc(Cl)cc4Cl)n[nH]3)CC2)n1 | -6% | ? | -11 | 4.1µM* | 4.1µM* | ?
CCCCCCCCCCCCSCCOCCO | / | / | / | 2% | 11% | /
COc1ccc(-c2cn3c(C)c(C(=O)Nc4ccncc4)sc3n2)cc1 | -2% | -27% | 50 | 5.8µM* | 3.7µM* | ?
CC(=O)n1cc([C@H]2C=C(C(=O)NCc3ccccc3)O[C@@H](OCc3ccc(CO)cc3)C2)c2ccccc21 | ? | -19% | -53* | 3.3µM* | 5.8µM* | -27%
CCC(Oc1ccccc1OC)C(=O)Nc1ccc2c(c1)OCCO2 (centres undefined) | 13% | 11% | 5 | 12% | 3% | 4%
Cc1noc(C)c1NC(=O)N(C)C[C@H]1OCCCC[C@@H](C)Oc2ccc(NS(=O)(=O)c3ccccc3)cc2C(=O)N([C@H](C)CO)C[C@@H]1C | / | 14% | -18 | ? | -22% | 4%
CC(C)c1nc2sc3c(SCC(=O)NCc4ccco4)ncnc3c2c2c1CCC2 | 0% | ? | -10 | 16µM* | ? | ?
O=C(Nc1nc(-c2ccccc2)cs1)c1ccc2c(=O)n3c(nc2c1)CCCCC3 | 3.7µM* | ? | -15 | 8.2µM* | 16µM* | ?
CCN(C(=O)c1cnc(OC)cc1C(F)(F)F)c1ccc(Cl)cc1Cl | 0% | 15% | 29 | ? | -16% | 22%
C#CCOCCOCCOCCNc1nc(N2CCN(C(=O)CCCCCCCCCCNC(=O)[C@H](CCCCN)n3cc(C[C@@H](C)CC)nn3)CC2)nc(N2CCN(C(=O)CCCCCCCCCCNC(=O)[C@H](CCCCN)n3cc(C[C@@H](C)CC)nn3)CC2)n1 | / | ? | -66* | 9.2µM* | 8.2µM* | ?
O=C(NC1CCCCC1)C(c1ccncc1)N(Cc1ccc2c(c1)OCO2)C(=O)c1cnsn1 (centres undefined) | -9% | 0%[9.24 µM] | 9 | ? | ? | -3%
O=C(CSC(=S)N1CCCC1)Nc1ncc(Cl)cc1Cl | 2% | 1% | 2 | -23% | -8% | 1%
O=C(N[C@@H]1C/C=C\C[C@H](CC(=O)N(CCO)Cc2ccccc2)C(=O)NC[C@@H](c2ccccc2)OC1=O)OCC1c2ccccc2-c2ccccc21 | ? | ? | -13 | 5.8µM* | 6.5µM* | ?
Cc1cc(Cl)ccc1NS(=O)(=O)c1ccc2c(c1)CC(C)N2C(=O)C1CCC1 (centres undefined) | / | / | / | 16µM* | 18µM* | /
Cn1cc(/C=C/c2cc[n+](C)cc2)c2cc(F)ccc21 | ? | ? | -4 | 0.58µM* | 0.52µM* | ?
COc1ccc(C(=O)NNC(=S)NC(=O)/C=C/c2cccs2)cc1 | ? | ? | 11 | ? | ? | -9%
Cc1ccc(C(=O)NNC(=O)c2ccc3ncccc3c2)cc1 | -10% | ? | -12 | 0% | 9% | 12%
OCCCNc1nc(-c2ccc(Cl)cc2)nnc1-c1ccc(Br)cc1 | -21% | ? | -78* | 21µM* | 23µM* | ?
